# Assay results published in PubChem BioAssay (NCATS).
# Records with an inconclusive call do not appear. Entries that show only a call come without a potency. Activity calls are given as the source filed them. Calls come from the whole dose curve; as a rule, active = well fitted curve in the direction sought with a large enough effect; inconclusive = small, poorly fitted or top-dose-only effect, or another doubt; inactive = no such curve, though single readings can be large; an effect the other way counts as inactive or inconclusive.
# How the values were obtained:
# [1] = target: Aldehyde dehydrogenase, mitochondrial (Homo sapiens) (UniProt P05091); test: qHTS for Inhibitors of the Aldehyde Dehydrogenase Family (ALDH2) Primary screen (AID 2061308); note: nearly all actives have a fitted effect of over 55% in size
# [2] = target: Retinaldehyde dehydrogenase 3 (Homo sapiens) (UniProt P47895); test: qHTS for Inhibitors of the Aldehyde Dehydrogenase Family (ALDH1A3) Primary screen (AID 2061315)
SMILES,Potency [1],Potency [2]
CN[C@@H]1[C@H](O[C@H]2[C@H](O[C@@H]3[C@@H](O)[C@H](O)[C@@H](N=C(N)N)[C@H](O)[C@H]3N=C(N)N)O[C@@H](C)[C@]2(O)CO)O[C@@H](CO)[C@H](O)[C@H]1O,inactive,inactive
NCc1ccc(Nc2ncc(F)c(Nc3ccccc3)n2)cc1,inactive,inactive
O=C(Nc1ccc(S(=O)(=O)Nc2nccs2)cc1)c1cccnc1,inactive,inactive
N#Cc1nc(NCCCO)nc(Nc2ccccc2)n1,inactive,inactive
Cc1cc(C)nc(NC(=S)N2CCN(c3ccc(S(C)(=O)=O)cc3F)CC2)c1,inactive,inactive
COc1ccc(/C=C2/C(=O)Nc3ccccc32)cc1O,inactive,inactive
CCCCCCCCn1cc(CN(CC)CC)c2cc(-c3cnc(N)nc3)ccc21,inactive,inactive
Cc1ccc(S(=O)(=O)Nc2cnccc2C(=O)NCc2ccccc2)cc1,inactive,inactive
Cc1cccc(Nc2nn3c(=O)c4ccccc4nc3s2)c1,inactive,inactive
CC(=O)Oc1ccc(C2(c3ccc(OC(C)=O)cc3)Oc3ccccc3NC2=O)cc1,inactive,inactive
CCOc1ccc(CCNC(=O)c2cc3sccc3n2CCc2ccccc2)cc1OCC,inactive,inactive
COc1ccc(-c2ccc3ncnc(NCCc4cnc[nH]4)c3c2)cc1OC,inactive,inactive
Cc1ccc(NS(=O)(=O)c2ccc3c(c2)CC(=O)N3C)cc1C,inactive,inactive
NC(=O)c1ccc(Cc2c(-c3cccc(-c4ccccc4)c3)[nH]n(-c3nc(C(=O)O)cs3)c2=O)cc1,inactive,inactive
O=S(=O)(Nc1cnc2ccccc2c1)c1ccc(NCc2cccc(Cl)c2O)cc1,inactive,inactive
COC(=O)c1ccc(NC(=O)c2cc(-c3ccc(C)c(C)c3)nc3ccccc23)cc1,inactive,inactive
CC(C)=CCCC1(C)C2CCC1(C)C(O)C2 (stereo unspecified),inactive,inactive
COc1cc(C2Nc3ccccc3C(=O)N2Cc2ccccc2)ccc1OCc1ccc(NC(C)=O)cc1 (stereo unspecified),inactive,inactive
COc1ccccc1N1C(=O)c2ccccc2C1=O,inactive,inactive

SMILES,Potency [1],Potency [2]
CCN(CC)CCn1c(-c2ccccc2)nc2c(NCCOC)nc(C)nc21,inactive,inactive
COc1ccc(C2=Nn3c(nnc3-c3ccccc3OC)SC2)cc1OC,inactive,inactive
NC(=O)C1CCN(c2nc(-c3ccc(N)cc3)cs2)CC1,inactive,inactive
CCCn1c(-c2ccc(F)cc2)nc2c(NC3CCN(Cc4ccccc4)CC3)nc(C)nc21,inactive,inactive
N#Cc1ccc(OC2=NS(=O)(=O)c3ccccc32)cc1,inactive,inactive
Nc1cccc(S(=O)(=O)N2CCN(S(=O)(=O)c3c(F)cccc3F)CC2)c1,inactive,inactive
CCCc1cc(F)c(S(=O)(=O)N2CCN(S(=O)(=O)c3ccc4c(c3)OCCO4)CC2)cc1F,inactive,inactive
O=C(O)CNc1cccc(-c2nn3c(=O)cc(N4CCNCC4)nc3s2)c1,inactive,inactive
COc1cc(O)c(C(CC(=O)N2CCCC2)c2ccc3c(c2)OCO3)c(OC)c1 (stereo unspecified),inactive,inactive
O=c1c2ccccc2nc2sc(Nc3ccc(Br)cc3)nn12,inactive,inactive
COc1cccc(-n2cnc3cc(C(=O)N4CCCCC4)ccc32)c1,inactive,inactive
Cc1ccc(-c2cc(C(=O)NCc3ccccc3)c3ccccc3n2)cc1C,inactive,inactive
Cc1ccc(S(=O)(=O)Nc2cnccc2C(=O)Nc2ccc(-c3nn[nH]n3)cc2)cc1,inactive,inactive
CN(Cc1cccs1)c1ncnc2ccc(-c3ccc4cn(C)nc4c3)cc12,inactive,inactive
CC[C@H]1OC(=O)[C@](C)(F)C(=O)[C@H](C)[C@@H](O[C@@H]2O[C@H](C)C[C@H](N(C)C)[C@H]2O)[C@](C)(OC)C[C@@H](C)C(=O)[C@@H](C)[C@H]2N(CCCCn3cc(-c4cccc(N)c4)nn3)C(=O)O[C@]12C,inactive,inactive
CS(=O)(=O)c1ccc(C(=O)OCC(=O)N2CCOCC2)cc1[N+](=O)[O-],inactive,inactive
CCOc1ccc(NC(=O)c2ccc(-c3nc4ccccc4[nH]3)cc2)cc1Cl,inactive,inactive
COc1ccc(Cl)cc1C(=O)Nc1nc(-c2ccccc2)cs1,inactive,inactive
Cc1ccc(-c2cc(C(=O)Nc3ccc(S(=O)(=O)NCc4nccs4)cc3)c3ccccc3n2)cc1C,inactive,inactive
